Activity calls are given as the source filed them. How the source made its calls: active means hit-call score of the fitted dose curve at least 0.9, where 1 is the maximum; inactive means score below 0.9.
What was measured:
Details in all cases: mRNA level, 48 h; actives raise or lower the signal
CYP2C8 (gene 1558) = assay: LTEA_HepaRG_CYP2C8: Life Technologies and Expression Analysis (LTEA) Assay for CYP2C8 using HepaRG (AID 2283483)
How it was run: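 This is a transcriptional endpoint in HepaRG cultures: 48 h exposure, highest concentration 100 uM. CYP2C8 mRNA is quantified by TaqMan qRT-PCR.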

CYP2C9 (gene 1559) = assay: LTEA_HepaRG_CYP2C9: Life Technologies and Expression Analysis (LTEA) Assay for CYP2C9 using HepaRG (AID 2283484)
How it was run: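 Eight-point concentration-response (highest 100 uM, half-log dilutions) in HepaRG cells for 48 h; CYP2C9 expression by qRT-PCR normalized to ACTB, GAPDH, POLR2A. Bidirectional fit, DMSO baseline.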

CYP2E1 (gene 1571) = assay: LTEA_HepaRG_CYP2E1: Life Technologies and Expression Analysis (LTEA) Assay for CYP2E1 using HepaRG (AID 2283485)
How it was run: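 CYP2E1 transcript was measured by TaqMan qRT-PCR in human HepaRG cultures after 48 h chemical exposure (top 100 uM, half-log steps, 0.5% DMSO vehicle). Housekeeping-gene normalization; gain or loss fitted relative to DMSO baseline.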

CYP4A11 (gene 1579) = assay: LTEA_HepaRG_CYP4A11: Life Technologies and Expression Analysis (LTEA) Assay for CYP4A11 using HepaRG (AID 2283486)
How it was run: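 Readout is CYP4A11 mRNA induction or suppression (qRT-PCR, ACTB/GAPDH/POLR2A normalization) in human HepaRG cells after 48 h chemical treatment, concentrations to 100 uM in 0.5% DMSO, fitted bidirectionally against vehicle.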

[1] = read-out: Cytochrome P450 3A4 (Homo sapiens) (UniProt P08684); assay: LTEA_HepaRG_CYP3A4: Life Technologies and Expression Analysis (LTEA) Assay for CYP3A4 using HepaRG (AID 2283487)
How it was run: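 HepaRG, 48 h exposure, 8-pt CRC from 100 uM (half-log), 0.5% DMSO, duplicates; serum-free induction medium. Readout: CYP3A4 mRNA, qRT-PCR, ACTB/GAPDH/POLR2A normalization. Bidirectional fit vs DMSO.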

[2] = read-out: DNA damage-inducible transcript 3 (DDIT3), DDIT3 (gene 1649); assay: LTEA_HepaRG_DDIT3: Life Technologies and Expression Analysis (LTEA) Assay for DNA damage-inducible transcript 3 (DDIT3) using HepaRG (AID 2283488)
How it was run: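 qRT-PCR readout (Fluidigm TaqMan), housekeeping-normalized to ACTB, GAPDH, POLR2A. HepaRG cells, 48 h exposure, 8-point half-log series from 100 uM in 0.5% DMSO, duplicates. Gain or loss of signal fitted against DMSO baseline.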

[3] = read-out: Pro-epidermal growth factor (Homo sapiens) (UniProt P01133); assay: LTEA_HepaRG_EGF: Life Technologies and Expression Analysis (LTEA) Assay for Epidermal growth factor (EGF) using HepaRG (AID 2283489)
How it was run: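 EGF expression changes in human HepaRG cells are scored by bidirectional fitting relative to 0.5% DMSO controls. Chemicals are tested at eight half-log concentrations up to 100 uM for 48 h in serum-free induction medium.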

[4] = read-out: Early growth response protein 1 (EGR1) transcription factor, EGR1 (gene 1958); assay: LTEA_HepaRG_EGR1: Life Technologies and Expression Analysis (LTEA) Assay for Early growth response protein 1 (EGR1) transcription factor using HepaRG (AID 2283490)
How it was run: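 EGR1 expression change in human HepaRG after 48 h chemical exposure, assessed by housekeeping-normalized qRT-PCR; concentration-response up to 100 uM, fitted in both directions against DMSO controls.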

[5] = read-out: Ezrin (EZR), EZR (gene 7430); assay: LTEA_HepaRG_EZR: Life Technologies and Expression Analysis (LTEA) Assay for Ezrin (EZR) using HepaRG (AID 2283491)
How it was run: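 Read-out is EZR transcript level by qRT-PCR, normalized to three housekeeping genes and fitted bidirectionally against the DMSO control. Human HepaRG cells received test chemicals for 48 h at eight half-log concentrations up to 100 uM in 0.5% DMSO.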

[6] = read-out: Cytochrome P450 3A7 (Homo sapiens) (UniProt P24462); assay: LTEA_HepaRG_CYP3A7: Life Technologies and Expression Analysis (LTEA) Assay for CYP3A7 using HepaRG (AID 2283492)
How it was run: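 Cells were thawed, plated, cultured 48 h, then treated for a further 48 h with chemicals (eight-point half-log series from 100 uM, 0.5% DMSO). RNA was isolated and CYP3A7 expression quantified by qRT-PCR normalised to ACTB, GAPDH and POLR2A.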

Chain of Cytochrome P450 3A4 (Homo sapiens) (P08684 whole entry, looked up): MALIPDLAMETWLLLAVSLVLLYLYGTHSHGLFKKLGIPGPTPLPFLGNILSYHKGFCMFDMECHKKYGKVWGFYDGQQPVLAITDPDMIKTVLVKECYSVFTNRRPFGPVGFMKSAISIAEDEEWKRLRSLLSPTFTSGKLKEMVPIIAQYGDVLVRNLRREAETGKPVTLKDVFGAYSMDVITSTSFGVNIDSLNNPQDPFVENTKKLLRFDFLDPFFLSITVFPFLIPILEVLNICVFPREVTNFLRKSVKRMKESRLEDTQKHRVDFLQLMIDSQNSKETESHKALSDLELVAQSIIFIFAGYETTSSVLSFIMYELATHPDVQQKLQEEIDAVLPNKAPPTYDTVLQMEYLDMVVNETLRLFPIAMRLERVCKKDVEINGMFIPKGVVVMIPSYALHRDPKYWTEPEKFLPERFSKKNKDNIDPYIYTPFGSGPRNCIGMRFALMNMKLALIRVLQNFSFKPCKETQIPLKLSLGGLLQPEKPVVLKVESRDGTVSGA
Chain of Cytochrome P450 3A7 (Homo sapiens) (P24462 whole entry, looked up): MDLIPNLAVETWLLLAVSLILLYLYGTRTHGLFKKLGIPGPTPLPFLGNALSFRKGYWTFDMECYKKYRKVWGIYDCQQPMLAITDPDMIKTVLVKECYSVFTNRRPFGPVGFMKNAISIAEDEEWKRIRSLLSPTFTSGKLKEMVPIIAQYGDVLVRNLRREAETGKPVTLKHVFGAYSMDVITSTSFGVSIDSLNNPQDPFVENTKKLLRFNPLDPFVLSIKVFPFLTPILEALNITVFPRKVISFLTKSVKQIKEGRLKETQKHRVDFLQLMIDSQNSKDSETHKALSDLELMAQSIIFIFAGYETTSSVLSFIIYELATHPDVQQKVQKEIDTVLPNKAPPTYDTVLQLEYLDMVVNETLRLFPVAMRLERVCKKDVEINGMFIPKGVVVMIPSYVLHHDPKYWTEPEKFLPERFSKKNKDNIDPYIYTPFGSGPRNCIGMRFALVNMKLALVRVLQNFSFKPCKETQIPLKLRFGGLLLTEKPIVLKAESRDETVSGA

CC(C)CCCCCCCOC(=O)CCCCC(=O)OCCCCCCCC(C)C
outcome (CYP2C8 (gene 1558)): inactive
outcome (CYP2C9 (gene 1559)): inactive
outcome (CYP2E1 (gene 1571)): inactive
outcome (CYP4A11 (gene 1579)): inactive
outcome [1]: inactive
outcome [2]: inactive
outcome [3]: inactive
outcome [4]: inactive
outcome [5]: inactive
outcome [6]: inactive

CC(=O)c1ccc2c(c1)[C@H](NC(=O)c1ccc(F)cc1)[C@@H](O)C(C)(C)O2
outcome (CYP2C8 (gene 1558)): inactive
outcome (CYP2C9 (gene 1559)): inactive
outcome (CYP2E1 (gene 1571)): inactive
outcome (CYP4A11 (gene 1579)): inactive
AC50 [1]: 18 µM (active)
outcome [2]: inactive
outcome [3]: inactive
outcome [4]: inactive
outcome [5]: inactive
AC50 [6]: 34.2 µM (active)

Clc1nc(Cl)c(Cl)c(Cl)c1Cl
outcome (CYP2C8 (gene 1558)): inactive
outcome (CYP2C9 (gene 1559)): inactive
outcome (CYP2E1 (gene 1571)): inactive
outcome (CYP4A11 (gene 1579)): inactive
outcome [1]: inactive
outcome [2]: inactive
outcome [3]: inactive
outcome [4]: inactive
outcome [5]: inactive
outcome [6]: inactive

Cn1c(=O)cc(Oc2ccc(F)cc2F)c2cnc(NCC(C)(C)O)nc21
outcome (CYP2C8 (gene 1558)): inactive
outcome (CYP2C9 (gene 1559)): inactive
AC50 (CYP2E1 (gene 1571)): 50 µM (active)
AC50 (CYP4A11 (gene 1579)): 50 µM (active)
AC50 [1]: 50 µM (active)
outcome [2]: inactive
outcome [3]: inactive
outcome [4]: inactive
outcome [5]: inactive
AC50 [6]: 28.9 µM (active)

COC(=O)CC(=O)OC
outcome (CYP2C8 (gene 1558)): inactive
outcome (CYP2C9 (gene 1559)): inactive
AC50 (CYP2E1 (gene 1571)): 33 µM (active)
outcome (CYP4A11 (gene 1579)): inactive
AC50 [1]: 2.53 µM (active)
outcome [2]: inactive
outcome [3]: inactive
outcome [4]: inactive
outcome [5]: inactive
AC50 [6]: 3.64 µM (active)

CCn1nc(Cc2ccccc2)cc1C1CCN(C[C@H]2C[C@H](N(C)[C@@H](C(=O)O)C(C)C)C[C@@H]2c2cccc(F)c2)CC1
AC50 (CYP2C8 (gene 1558)): 24.6 µM (active)
AC50 (CYP2C9 (gene 1559)): 27.8 µM (active)
AC50 (CYP2E1 (gene 1571)): 20.4 µM (active)
AC50 (CYP4A11 (gene 1579)): 50 µM (active)
outcome [1]: inactive
AC50 [2]: 50 µM (active)
outcome [3]: inactive
outcome [4]: inactive
outcome [5]: inactive
outcome [6]: inactive

CCOc1cccc(-n2cc(C(=O)N3CCN(c4cc(C(=O)O)c5ccccc5c4)CC3)nc2-c2ccc(C)cc2)c1
AC50 (CYP2C8 (gene 1558)): 25.6 µM (active)
AC50 (CYP2C9 (gene 1559)): 31.6 µM (active)
AC50 (CYP2E1 (gene 1571)): 14.7 µM (active)
AC50 (CYP4A11 (gene 1579)): 28.9 µM (active)
AC50 [1]: 31.1 µM (active)
AC50 [2]: 12.4 µM (active)
AC50 [3]: 88 µM (active)
AC50 [4]: 83.7 µM (active)
outcome [5]: inactive
outcome [6]: inactive

CCCCCCc1ccc(O)cc1O
outcome (CYP2C8 (gene 1558)): inactive
outcome (CYP2C9 (gene 1559)): inactive
outcome (CYP2E1 (gene 1571)): inactive
outcome (CYP4A11 (gene 1579)): inactive
outcome [1]: inactive
outcome [2]: inactive
outcome [3]: inactive
outcome [4]: inactive
outcome [5]: inactive
outcome [6]: inactive

CC(C)=CCCC(C)=CC=O
outcome (CYP2C8 (gene 1558)): inactive
outcome (CYP2C9 (gene 1559)): inactive
outcome (CYP2E1 (gene 1571)): inactive
outcome (CYP4A11 (gene 1579)): inactive
outcome [1]: inactive
outcome [2]: inactive
outcome [3]: inactive
outcome [4]: inactive
outcome [5]: inactive
outcome [6]: inactive

O=P(OC(CCl)CCl)(OC(CCl)CCl)OC(CCl)CCl
AC50 (CYP2C8 (gene 1558)): 89.6 µM (active)
AC50 (CYP2C9 (gene 1559)): 76.3 µM (active)
AC50 (CYP2E1 (gene 1571)): 56 µM (active)
AC50 (CYP4A11 (gene 1579)): 67.8 µM (active)
AC50 [1]: 88.5 µM (active)
AC50 [2]: 79.1 µM (active)
AC50 [3]: 88.8 µM (active)
AC50 [4]: 91.6 µM (active)
AC50 [5]: 89.1 µM (active)
AC50 [6]: 9.92 µM (active)

COc1cccc(-c2ccc(/C=C\CN3CCCCCC3)cc2Cl)c1
AC50 (CYP2C8 (gene 1558)): 74.1 µM (active)
AC50 (CYP2C9 (gene 1559)): 70.8 µM (active)
AC50 (CYP2E1 (gene 1571)): 61.8 µM (active)
AC50 (CYP4A11 (gene 1579)): 85.4 µM (active)
AC50 [1]: 76.3 µM (active)
AC50 [2]: 79.4 µM (active)
outcome [3]: inactive
AC50 [4]: 72.7 µM (active)
AC50 [5]: 45.2 µM (active)
AC50 [6]: 81.9 µM (active)

O=C1CCCCCN1
outcome (CYP2C8 (gene 1558)): inactive
outcome (CYP2C9 (gene 1559)): inactive
outcome (CYP2E1 (gene 1571)): inactive
outcome (CYP4A11 (gene 1579)): inactive
outcome [1]: inactive
outcome [2]: inactive
outcome [3]: inactive
outcome [4]: inactive
outcome [5]: inactive
outcome [6]: inactive

CC(C)=CCCC(C)CCO (stereo not given)
outcome (CYP2C8 (gene 1558)): inactive
outcome (CYP2C9 (gene 1559)): inactive
outcome (CYP2E1 (gene 1571)): inactive
outcome (CYP4A11 (gene 1579)): inactive
outcome [1]: inactive
outcome [2]: inactive
outcome [3]: inactive
outcome [4]: inactive
outcome [5]: inactive
outcome [6]: inactive

CNCc1ccc(NC(=O)c2c[nH]c3c2C(=O)CCC3)cc1
outcome (CYP2C8 (gene 1558)): inactive
outcome (CYP2C9 (gene 1559)): inactive
outcome (CYP2E1 (gene 1571)): inactive
outcome (CYP4A11 (gene 1579)): inactive
outcome [1]: inactive
outcome [2]: inactive
outcome [3]: inactive
outcome [4]: inactive
outcome [5]: inactive
outcome [6]: inactive

CC[C@H]1OC(=O)[C@H](C)[C@@H](O[C@H]2C[C@@](C)(OC)[C@@H](O)[C@H](C)O2)[C@H](C)[C@@H](O[C@@H]2O[C@H](C)C[C@H](N(C)C)[C@H]2O)[C@](C)(O)C[C@@H](C)C(=O)[C@H](C)[C@@H](O)[C@]1(C)O
outcome (CYP2C8 (gene 1558)): inactive
outcome (CYP2C9 (gene 1559)): inactive
AC50 (CYP2E1 (gene 1571)): 16 µM (active)
outcome (CYP4A11 (gene 1579)): inactive
AC50 [1]: 19.6 µM (active)
outcome [2]: inactive
outcome [3]: inactive
outcome [4]: inactive
outcome [5]: inactive
AC50 [6]: 13.9 µM (active)

CC(O)CN(CCN(CC(C)O)CC(C)O)CC(C)O (stereo not given)
AC50 (CYP2C8 (gene 1558)): 12.6 µM (active)
outcome (CYP2C9 (gene 1559)): inactive
outcome (CYP2E1 (gene 1571)): inactive
AC50 (CYP4A11 (gene 1579)): 12.8 µM (active)
outcome [1]: inactive
outcome [2]: inactive
outcome [3]: inactive
AC50 [4]: 12.6 µM (active)
outcome [5]: inactive
outcome [6]: inactive

Cc1ccc(N)cc1O
outcome (CYP2C8 (gene 1558)): inactive
outcome (CYP2C9 (gene 1559)): inactive
AC50 (CYP2E1 (gene 1571)): 30.8 µM (active)
outcome (CYP4A11 (gene 1579)): inactive
outcome [1]: inactive
outcome [2]: inactive
outcome [3]: inactive
outcome [4]: inactive
outcome [5]: inactive
outcome [6]: inactive

CC(C)c1cccc(C(C)C)c1N1C(=O)c2ccc(O)cc2C1=O
outcome (CYP2C8 (gene 1558)): inactive
outcome (CYP2C9 (gene 1559)): inactive
AC50 (CYP2E1 (gene 1571)): 89.7 µM (active)
AC50 (CYP4A11 (gene 1579)): 72 µM (active)
AC50 [1]: 11.6 µM (active)
AC50 [2]: 74.9 µM (active)
outcome [3]: inactive
AC50 [4]: 86.2 µM (active)
outcome [5]: inactive
AC50 [6]: 87.9 µM (active)

CCc1cc(SCc2sc(-c3ccc(C(F)(F)F)cc3)nc2CN2CCN(c3ccc(OC)cc3)CC2)ccc1OCC(=O)O
outcome (CYP2C8 (gene 1558)): inactive
AC50 (CYP2C9 (gene 1559)): 76.6 µM (active)
AC50 (CYP2E1 (gene 1571)): 75.4 µM (active)
AC50 (CYP4A11 (gene 1579)): 74.7 µM (active)
AC50 [1]: 7.66 µM (active)
AC50 [2]: 3.85 µM (active)
outcome [3]: inactive
AC50 [4]: 51.9 µM (active)
AC50 [5]: 94.3 µM (active)
AC50 [6]: 8.73 µM (active)

COC(=O)c1c(Cl)c(Cl)c(C(=O)OC)c(Cl)c1Cl
outcome (CYP2C8 (gene 1558)): inactive
outcome (CYP2C9 (gene 1559)): inactive
outcome (CYP2E1 (gene 1571)): inactive
outcome (CYP4A11 (gene 1579)): inactive
outcome [1]: inactive
outcome [2]: inactive
outcome [3]: inactive
outcome [4]: inactive
outcome [5]: inactive
outcome [6]: inactive

From PubChem BioAssay (EPA / NIEHS)
